# According to PubChem BioAssay (NCI):
# Several values for one entry are separate records, joined by “and”; a condition that tells them apart may be missing. Equal entries are not always repeated. Compounds without any hit were thinned out: in the full panel of roughly 83,000, 20% have a hit.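 Values shown are percent growth following 48 h exposure of cells in 96-well plates to a single concentration of compound; below 10 was considered active.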 Activity calls are given as the source filed them.
# Key:
# Experiment in all cases: NCI-60 one-dose screen, 48 h (100 = growth as untreated, 0 = no growth, -100 = all killed)
# Conditions in all cases: 10 µM unless noted
# SR leukemia = test system: SR leukemia
# RPMI-8226 leukemia = test system: RPMI-8226 leukemia
# OVCAR-8 ovarian = test system: OVCAR-8 ovarian
# OVCAR-5 ovarian = test system: OVCAR-5 ovarian
# OVCAR-4 ovarian = test system: OVCAR-4 ovarian
# SK-OV-3 ovarian = test system: SK-OV-3 ovarian
# IGROV1 ovarian = test system: IGROV1 ovarian
# OVCAR-3 ovarian = test system: OVCAR-3 ovarian
# HS 578T breast = test system: HS 578T breast
# NCI/ADR-RES ovarian = test system: NCI/ADR-RES ovarian
Compound,growth (SR leukemia),growth (RPMI-8226 leukemia),growth (OVCAR-8 ovarian),growth (OVCAR-5 ovarian),growth (OVCAR-4 ovarian),growth (SK-OV-3 ovarian),growth (IGROV1 ovarian),growth (OVCAR-3 ovarian),growth (HS 578T breast),growth (NCI/ADR-RES ovarian)
C[C@@H]1O[C@@H](O[C@H]2[C@@H](OC(=O)[C@]34CCC(C)(C)C[C@H]3C3=CC[C@@H]5[C@@]6(C)C[C@H](O)[C@H](O[C@@H]7O[C@H](CO)[C@@H](O)[C@H](O)[C@H]7O)[C@@](C)(CO)[C@@H]6CC[C@@]5(C)[C@]3(C)C[C@H]4O)OC[C@@H](O)[C@@H]2O)[C@H](O)[C@H](O[C@@H]2OC[C@@H](O)[C@H](O[C@@H]3OC[C@](O)(CO)[C@H]3O[C@@H]3OC[C@@H](O)[C@H](O)[C@H]3O)[C@H]2O)[C@H]1O[C@@H]1OC[C@](O)(CO)[C@H]1O,67.5% (inactive),64% (inactive),98.8% (inactive),78.1% (inactive),42.5% (inactive),93.9% (inactive),86.4% (inactive),89.6% (inactive),97.9% (inactive),80.5% (inactive)
CCOC(=O)CCCn1c(-c2ccccc2)cc(-c2ccccc2)c(C#N)c1=O,63.7% (inactive),87.2% (inactive),85.6% (inactive),99.5% (inactive),94.8% (inactive),100% (inactive),77.2% (inactive),103% (inactive),67.8% (inactive),72% (inactive)
COc1cc2cc(NCc3ccncc3)nc(C)c2cc1OC,70.9% (inactive),106% (inactive),91.5% (inactive),80.7% (inactive),94.4% (inactive),77.6% (inactive),113% (inactive),107% (inactive),83.5% (inactive),97.2% (inactive)
COc1ccc(/C(C)=C(\c2ccc(OCCN3CCOCC3)cc2)c2ccc(OC(=O)C3CCCCC3)cc2)cc1,112% (inactive),97.9% (inactive),105% (inactive),98.4% (inactive),111% (inactive),101% (inactive),102% (inactive),97.5% (inactive),110% (inactive),102% (inactive)
COc1cc(CNC(=O)CCCC/C=C/C(C)C)ccc1OCc1cn(-c2ccc([N+](=O)[O-])cc2)nn1,62.2% (inactive),61.8% (inactive),82.9% (inactive),99.1% (inactive),87.2% (inactive),76.7% (inactive),90.4% (inactive),92.7% (inactive),95.8% (inactive),29% (inactive)
CN(C)CCN1C(=O)c2c(c3c4ccccc4n4c3c3c2c2ccccc2n3C2CC(O)C(O)C4(C)O2)C1=O (stereo not given),5.57% (active),18.5% (inactive),25.3% (inactive),55.6% (inactive),29.3% (inactive),25.3% (inactive),16.5% (inactive),41.4% (inactive),41.7% (inactive),54.5% (inactive)
C=C1CC[C@@H]2[C@](C)(COC(C)=O)[C@H](OC(C)=O)CC[C@@]2(C)[C@@H]1CC(Nc1ccc(S(=O)(=O)Nc2nccs2)cc1)C1=CCOC1=O (stereo not given in full),-5.84% (active),-13.3% (active),4.39% (active),7.82% (active),38% (inactive),79.9% (inactive),12.6% (inactive),-70.2% (active),51.9% (inactive),9.2% (active)
C[C@@H]1CC[C@@H]2[C@@H]1[C@H](OC(=O)/C=C/c1ccccc1)[C@]1(c3ccccc3)C[C@@H](NC(=O)CO)[C@@]2(C)O1,90.4% (inactive),92.2% (inactive),93.9% (inactive),98.5% (inactive),97.2% (inactive),90.4% (inactive),102% (inactive),108% (inactive),92% (inactive),93% (inactive)
COc1ccc(S(=O)(=O)Nc2cc(Sc3cccc4cccnc34)c(O)c3ccccc23)cc1,8.57% (active),5.31% (active),9.48% (active),42.3% (inactive),-99.4% (active),50.7% (inactive),5.99% (active),-81.8% (active),47.2% (inactive),11.1% (inactive)
Clc1ccc2c(NCCN3CCN(c4ccnc(N5CCCC5)n4)CC3)ccnc2c1,-12.2% (active),-10.6% (active),36.8% (inactive),68.8% (inactive),57.8% (inactive),90% (inactive),47.8% (inactive),40.8% (inactive),76.4% (inactive),49% (inactive)
O=C(CN1C(=O)S/C(=C\C(Cl)=C\c2ccccc2)C1=O)NCCCn1ccnc1,2.18% (active),0.978% (active),12.4% (inactive),80.1% (inactive),43.1% (inactive),86% (inactive),2.87% (active),1.07% (active),51.7% (inactive),81.2% (inactive)
O=C(NNc1ccccc1)C1CCCN1 (stereo not given),105% (inactive),78.7% (inactive),86.7% (inactive),69.7% (inactive),64.5% (inactive),80.6% (inactive),75.1% (inactive),88.8% (inactive),93% (inactive),84.1% (inactive)
CCCCCCCCCCCCCCCCCCOc1cccc(CC(=O)OCC[N+](CC)(CC)CC)c1,53% (inactive),35.4% (inactive),41.4% (inactive),71.3% (inactive),27.6% (inactive),103% (inactive),37.1% (inactive),77.7% (inactive),60.8% (inactive),103% (inactive)
CCOC(=O)c1cnn(CC(O)CC)c1NC(=O)NCc1ccccc1C(F)(F)F (stereo not given),114% (inactive),81% (inactive),102% (inactive),103% (inactive),106% (inactive),91.4% (inactive),94.9% (inactive),107% (inactive),109% (inactive),95.4% (inactive)
CCOc1ccccc1NC(=O)c1cc2ccccc2cc1O,45.5% (inactive),25.8% (inactive),52% (inactive),114% (inactive),61% (inactive),81.3% (inactive),60.3% (inactive),18.2% (inactive),51.6% (inactive),28.7% (inactive)
O=S(=O)(Nc1ccc(F)cc1)c1ccc(-c2cnc(C3CC3)o2)cc1,11.6% (inactive),17.2% (inactive),30.4% (inactive),59.1% (inactive),69.9% (inactive),39.7% (inactive),37.9% (inactive),10.2% (inactive),14.1% (inactive),-0.888% (active)
Cc1ccc(S(=O)(=O)Nc2cc(Sc3ccccc3)c(O)c3ccccc23)cc1,20.8% (inactive),28.8% (inactive),-0.704% (active),106% (inactive),-99.7% (active),115% (inactive),85% (inactive),-5.01% (active),98.7% (inactive),5.05% (active)
CCCCCCCCCCCCC[C@H](O)C[C@H](O)[C@H](C)N,-35.7% [1.25 µM] (active),33.2% [1.25 µM] (inactive),89.7% [1.25 µM] (inactive),86.1% [1.25 µM] (inactive),123% [1.25 µM] (inactive),125% [1.25 µM] (inactive),133% [1.25 µM] (inactive),103% [1.25 µM] (inactive),117% [1.25 µM] (inactive),85.9% [1.25 µM] (inactive)
CCCn1nc(C(=O)N2CCCCC2)c2c1CCC(N1CCC(c3ccncc3)CC1)C2 (stereo not given),123% (inactive),105% (inactive),98.3% (inactive),107% (inactive),103% (inactive),109% (inactive),113% (inactive),106% (inactive),103% (inactive),101% (inactive)
COc1ccc(-c2cc(-c3cc(OC)c(OC)c(OC)c3)c(C#N)c(=O)n2CCCCC(=O)O)cc1,72.6% (inactive),84.3% (inactive),92.4% (inactive),105% (inactive),91.5% (inactive),125% (inactive),104% (inactive),99.6% (inactive),87.7% (inactive),102% (inactive)
COC(=O)c1[nH]nc(OC)c1C1(C(C#N)c2nc3ccccc3s2)CCCc2ccccc21 (stereo not given),99.8% (inactive),94.7% (inactive),100% (inactive),80.3% (inactive),103% (inactive),87% (inactive),79% (inactive),98.6% (inactive),99.2% (inactive),101% (inactive)
CCN(CC)CCOc1ccc(/C(=C(\Cl)c2ccccc2)c2ccccc2)cc1,17.4% (inactive) and 85.1% (inactive),-21.2% (active) and 88.8% (inactive),67.2% (inactive) and 104% (inactive),47.5% (inactive) and 72.4% (inactive),55.5% (inactive) and 47.4% (inactive),45.5% (inactive) and 80.8% (inactive),53.6% (inactive),76.9% (inactive) and 118% (inactive),55% (inactive),59.3% (inactive) and 92.9% (inactive)
COc1cc(C=O)ccc1Oc1ccc([N+](=O)[O-])cc1[N+](=O)[O-],80.7% (inactive),89.5% (inactive),93.7% (inactive),109% (inactive),97% (inactive),96.4% (inactive),105% (inactive),107% (inactive),93.1% (inactive),99.6% (inactive)
CN1CCN(c2ccc(Nc3ncc(C(N)=O)c(NCCCNC(=O)C4CCC4)n3)cc2)CC1,30.1% (inactive),101% (inactive),71.6% (inactive),116% (inactive),73.1% (inactive),37.8% (inactive),85.7% (inactive),13.3% (inactive),67.2% (inactive),105% (inactive)
